# Compound activity as filed in PubChem.
# GDH-TPI inh = counter-screen for M. tuberculosis FBA inhibitors: GDH-TPI coupled enzymes; GDH-TPI coupled enzyme counterscreen, NADH absorbance; inhibition, % at 4.8 µM; hit rate 1.2% among 360,000; AID 588335; in the data active = inhibition above about 30%;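 also: 0% = DMSO wells and 100% = wells lacking the enzyme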
# PfHsp40 yeast = compounds rescuing yeast from Plasmodium falciparum HSP40 toxicity; hit rate 0.68% among 340,000; growth rescue, % at 12.5 µM; AID 504582; S. cerevisiae expressing PfHsp40, growth rescue, ATP luminescence; in the data active = growth rescue above about 28%, passing the limit was not always enough; inconclusive = no clear call, values can overlap the other calls;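 also: yeast W303a lacking pdr1 and pdr3 grown in galactose medium; growth measured after three days at 30 °C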
# PrP 5UTR inh = suppresses PrP 5' UTR mRNA reporter expression; hit rate 0.35% among 340,000; AID 488862; inhibition, % (no concentration beside the values); cell-based PrP 5' UTR mRNA reporter, plate reader; in the data active = inhibition above about 52%; also: 0 = median of the neutral control wells
# BJeLR lethal = BJeLR cell viability loss; inhibition, % (no concentration beside the values); hit rate 0.17% among 300,000; BJeLR (HRASV12) viability, CellTiter-Glo ATP luminescence, 48 h; in the data active = inhibition above about 50%; inconclusive = no clear call, values can overlap the other calls
# Mtb FBA inh = Mtb fructose-bisphosphate aldolase inhibition; P9WQA3; purified M. tuberculosis FBA, fluorescence read-out; inhibition, % at 1 µM; hit rate 2.3% among 360,000; AID 588726; in the data active = inhibition above about 27%;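 also: 0% = vehicle and 100% = reference inhibitor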
# Target sequence (P9WQA3 whole entry, looked up): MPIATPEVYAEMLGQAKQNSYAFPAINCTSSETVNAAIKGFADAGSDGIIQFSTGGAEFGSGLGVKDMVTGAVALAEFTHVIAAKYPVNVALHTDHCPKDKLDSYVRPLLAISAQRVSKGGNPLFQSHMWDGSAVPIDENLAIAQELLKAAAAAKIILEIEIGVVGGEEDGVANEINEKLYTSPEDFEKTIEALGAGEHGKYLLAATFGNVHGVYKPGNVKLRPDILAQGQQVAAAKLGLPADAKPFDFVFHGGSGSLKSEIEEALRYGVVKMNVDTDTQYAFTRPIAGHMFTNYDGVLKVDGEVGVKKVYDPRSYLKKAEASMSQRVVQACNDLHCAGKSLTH
# PrPC surface inh = reduces human prion protein on the cell surface; cell surface PrPC, TR-FRET read-out; inhibition, % at 13.8 µM; hit rate 0.43% among 370,000; AID 720596; in the data active = inhibition above about 24%; also: 0% = median of the test wells and 100% = reference compound wells
# * hit, by the source's call; u = inconclusive; x = not tested or not shown; + = active, no number. Sampled rows, rich in hits. Any-hit rate of the full collection: about 4.5%.
SMILES,GDH-TPI inh,PfHsp40 yeast,PrP 5UTR inh,BJeLR lethal,Mtb FBA inh,PrPC surface inh
Cc1nc(/C=[N+](\[O-])C(C)(C)/C=N/O)n(O)c1C,31*,0,-20,0,-2,-6
Cc1ccccc1C(=O)/C=C1\NC(=O)CS1,48*,1,-6,-12,-2,-2
COc1ccc(NC(=O)/C(Cl)=C(/Cl)S(=O)Cc2ccc(Cl)cc2)cn1 (centres undefined),-2,11,-17,x,0,29*
CCc1cc(=O)oc2cc(OC(C)C(=O)NCCCn3ccnc3)ccc12 (centres undefined),0,0,-4,4,9,6
CC(=O)NC(Cc1ccc2c(c1)OCO2)C(=O)N1CCCN(C(C)=O)CC1 (centres undefined),x,x,x,x,x,-5
Nc1nc(CSc2n[nH]c(-c3ccccc3)n2)nc(Nc2ccccc2)n1,10,68*,-10,0,0,-4
CC(C)CC(=O)Nc1nc(-c2ccc(S(=O)(=O)N3CCOCC3)cc2)cs1,-1,-1,-12,6,31*,12
Cc1ccc(C(=O)N2C(=O)C(c3ccccc3)Oc3ccccc32)cc1 (centres undefined),4,110*,13,8,1,4
CN(C(=O)CSc1nc(-c2ccc(F)cc2)cs1)C1CCS(=O)(=O)C1 (centres undefined),8,-2,-8,8,4,-6
C=CCn1c(-c2cccc(OC)c2)nc2nc3ccccc3nc21,54*,-1,-7,-3,3,-39
COc1cccc(-c2nnc(NC(=O)c3ccc(Cl)s3)o2)c1,41*,1,-5,3,3,13
Cc1cc(C(=O)NCc2cccs2)no1,-5,-1,x,6,-2,-4
Cc1cccc(NC(=S)N/N=C/c2cccc([N+](=O)[O-])c2)c1,33*,0,-26,10,2,x
COc1cc2cc(C(=O)N3CCN(Cc4ccc5c(c4)OCO5)CC3)c(=O)oc2cc1OC,17,-1,-12,-4,+,-7
COc1cccc(N2CCN(C(=O)COc3cc(=O)n(C)c4ccccc34)CC2)c1,x,x,x,x,x,-4
COc1c2ccccc2nc2ccccc12,11,3,-19,12,143*,3
COc1ccc(N2C(=O)c3ccccc3NC23CCC(C)CC3)cc1 (centres undefined),1,0,-68,0,10,4
O=C(O)C/C(=C\c1ccc(N2CCOCC2)c([N+](=O)[O-])c1)c1nc2ccccc2s1,33*,6,-12,-6,0,-11
O=[N+]([O-])c1ccc2c(c1)nc1n2CCN(C2CCCCC2)C1,-2,1,-74,0,-3,-17
CSCCC(C(=O)Nc1c(C)cccc1C)N(Cc1ccccc1)Cc1ccccc1 (centres undefined),x,x,x,x,0,2
COc1cc2c(c(OC)c1)[C@H](/C=C/c1ccccc1)[C@@H]([C@H](O)CO)OC2,x,x,x,x,x,-8
CCCCN1C=C(C(=O)OC)C(c2ccccc2Cl)C(C(=O)OC)=C1,-2,-1,-17,-3,171*,-7
CCOC(=O)N1CCN(S(=O)(=O)c2ccc(C(=O)NNc3nc4c(C)cccc4s3)cc2)CC1,3,130*,-1,0,8,-4
COc1cc2c(cc1OC)C(Cc1ccccc1[N+](=O)[O-])=NCC2,9,4,-12,x,1,-9
COC(=O)[C@H](C)N(Cc1cn(Cc2ccccc2)nn1)S(=O)(=O)c1ccccc1Br,x,x,x,x,x,4
SMILES,GDH-TPI inh,PfHsp40 yeast,PrP 5UTR inh,BJeLR lethal,Mtb FBA inh,PrPC surface inh
COCCCn1cc(CN2CC(N3CCN(CCN(C)C)CC3)CS2(=O)=O)nn1 (centres undefined),x,x,x,x,x,5
CCC(C)(C)n1nnnc1C(c1cc2cc3c(cc2[nH]c1=O)OCO3)N1CCCCC1 (centres undefined),10,-1,x,5,22,x
CCN(CC)CCCN(Cc1cc2cc3c(cc2[nH]c1=O)OCO3)C(=O)Nc1ccccc1OC,32*,-2,-16,2,12,-2
COCCCNC(=O)c1c(NC(=O)c2ccccc2Cl)n(Cc2ccccc2)c2nc3ccccc3nc12,12,0,-11,0,9,2
c1ccc(N2CCN(Cc3ccnc4ccccc34)CC2)cc1,9,0,-1,30,10,7
COc1cc(/C=N/NC(=O)C(Cc2c[nH]c3ccccc23)NC(=O)OCc2ccccc2)cc([N+](=O)[O-])c1O (centres undefined),36*,0,-18,-1,-10,-18
CCOC(=O)CC[C@H]1CC[C@]2(CCCN(C(=O)c3ccno3)C2)O1,x,x,x,x,x,-8
